How the values were obtained:
[1] = test system: Vero E6 infected with SARS-CoV-2; assay: morphology score (similarity to uninfected cells); higher = more like uninfected cells; conditions: 24 h
[2] = test system: Vero E6 infected with SARS-CoV-2; assay: SARS-CoV-2 infection rate relative to infected DMSO; higher = more infection, active = 60 or less; conditions: 24 h

SMILES | morphology score [1] | SARS-CoV-2 infection rate [2]
CC(C)C[C@@H](N)C(=O)N[C@H]1C(=O)N[C@@H](CC(N)=O)C(=O)N[C@H]2C(=O)N[C@H]3C(=O)N[C@H](C(=O)N[C@H](C(=O)O)c4cc(O)cc(O)c4-c4cc3ccc4O)[C@H](O)c3ccc(c(Cl)c3)Oc3cc2cc(c3O[C@@H]2O[C@H](CO)[C@@H](O)[C@H](O)[C@H]2O[C@H]2C[C@](C)(N)[C@H](O)[C@H](C)O2)Oc2ccc(cc2Cl)[C@H]1O [norvancomycin] (10 µM) | 0.00559 | 100% (inactive)
CC#CC(=O)N1CC[C@@H](n2c(=O)n(-c3ccc(Oc4ccccc4)cc3)c3c(N)ncnc32)C1 (0.833333 µM) | -0.0591 | 90% (inactive)
Cc1ncc(CO)c(C=O)c1O [pyridoxal] (10 µM) | -0.165 | 109% (inactive)
Cc1cc(-c2ccc(CC(=O)Nc3ccc(-c4cccnc4)cc3)cc2)ccn1 (10 µM) | 0.392 | 75.5% (inactive)
C[C@H]1COC2=C1C(=O)C(=O)c1c2ccc2c1CCCC2(C)C [cryptotanshinone] (10 µM) | 0.0318 | 100% (inactive)
COc1cc2ncnc(Nc3cccc(Br)c3)c2cc1OC (10 µM) | -0.238 | 104% (inactive)
N=C(N)c1ccc(-c2ccc(-c3ccc(C(=N)N)cc3)o2)cc1 [furamidine] (10 µM) | -0.436 | 98% (inactive)
C[C@@]1(C(=O)O)NCCc2cc(O)c(O)cc21 [salsolinol-1-carboxylic-acid] (10 µM) | -0.0436 | 97.5% (inactive)
CCC(=O)NC1CCc2cccc(OC)c2C1 (stereo not given) (10 µM) | -0.0478 | 93.5% (inactive)
O=C(OOC(=O)c1ccccc1)c1ccccc1 [benzoyl-peroxide] (10 µM) | -0.0426 | 97.5% (inactive)
CCCc1c(OCCCOc2ccc(OCC(=O)O)cc2)ccc(C(C)=O)c1O (10 µM) | 0.0635 | 106% (inactive)
O=C(Nc1ccccc1)N1CCN(c2nc(-c3ccccc3)ns2)CC1 (10 µM) | -0.272 | 112% (inactive)
CC(C)=CCC/C(C)=C/CC/C(C)=C/CSc1ccccc1C(N)=O [farnesyl-thiosalicylic-acid-amide] (10 µM) | 0.012 | 110% (inactive)
N[C@@H]1CN(c2c(F)cc3c(=O)c(C(=O)O)cn([C@@H]4C[C@@H]4F)c3c2Cl)CC12CC2 [sitafloxacin] (10 µM) | -0.0334 | 106% (inactive)
FC(F)(F)c1cccc(-c2noc(-c3cc(-c4ccccc4)c(C(F)(F)F)s3)n2)c1 (10 µM) | -0.0447 | 114% (inactive)
COC(=O)N[C@H](C(=O)N1CCC[C@H]1c1nc(-c2ccc3c(c2)O[C@@H](c2ccccc2)n2c-3cc3cc(-c4c[nH]c([C@@H]5CCCN5C(=O)[C@@H](NC(=O)OC)C(C)C)n4)ccc32)c[nH]1)C(C)C [elbasvir] (10 µM) | -0.17 | 120% (inactive)
CC(C)[C@@H](C(=O)Nc1nccs1)c1ccc(Cl)cc1 (10 µM) | 0.0344 | 98.5% (inactive)
CCCCCCc1ccc(O)cc1O [hexylresorcinol] (10 µM) | 0.199 | 88% (inactive)
COc1cc(Nc2nc3ccccc3nc2NS(=O)(=O)c2ccc(NC(=O)c3ccc(C)c(OC)c3)cc2)cc(OC)c1 (10 µM) | 0.0476 | 119% (inactive)
Cn1c(=O)c2c(ncn2CC(=O)Nc2ccc(-c3ccccc3)nn2)n(C)c1=O (10 µM) | 0.382 | 80.5% (inactive)

SMILES | morphology score [1] | SARS-CoV-2 infection rate [2]
CNc1cc(OC)c(C(=O)NC2CCN(Cc3ccccc3)C2C)cc1Cl (stereo not given) [nemonapride] (10 µM) | 0.642 | 36.5% (active)
O=C(O)C1=C(CSc2nnnn2CS(=O)(=O)O)CS[C@@H]2[C@H](NC(=O)[C@H](O)c3ccccc3)C(=O)N12 [Cefonicid (sodium)] (10 µM) | -0.0671 | 112% (inactive)
CNCCC=C1c2ccccc2C=Cc2ccccc21 [norcyclobenzaprine] (10 µM) | 0.314 | 81% (inactive)
C/C(=C\C(=O)Nc1ccccc1C(=O)O)c1ccc2ccccc2c1 (10 µM) | 0.23 | 103% (inactive)
CN1c2cc3c(cc2N=C(c2ccc(C(=O)O)cc2)c2ccccc21)C(C)(C)CCC3(C)C (0.833333 µM) | -0.141 | 107% (inactive)
O=C(/C=C/c1cccnc1)NCCCCC1CCN(C(=O)c2ccccc2)CC1 (0.833333 µM) | -0.0966 | 94% (inactive)
N=C(N)SCCc1c[nH]cn1 [imetit] (10 µM) | 0.1 | 106% (inactive)
CCCC(=O)O[C@]1(C(=O)COC(C)=O)CC[C@H]2[C@@H]3C[C@H](F)C4=CC(=O)C=C[C@]4(C)[C@@]3(F)[C@@H](O)C[C@@]21C [difluprednate] (10 µM) | 0.215 | 100% (inactive)
Nc1nc(O)c2[nH]nnc2n1 [azaguanine-8] (0.833333 µM) | 0.322 | 51.5% (active)
COc1ccc2[nH]c(-c3ccccc3)c(CCNC(C)=O)c2c1 [2-phenylmelatonin] (10 µM) | 0.062 | 107% (inactive)
Nc1ccc(/N=N/c2ccccc2)c(N)n1 [phenazopyridine] (10 µM) | 0.34 | 87.5% (inactive)
C[C@]12C=CC(=O)C=C1CC[C@@H]1[C@@H]2CC[C@]2(C)OC(=O)CC[C@@H]12 [Testolactone] (10 µM) | 0.176 | 80.5% (inactive)
CCOC(=O)[C@]12CC1/C(=N\O)c1ccccc1O2 (stereo not given in full) (10 µM) | 0.224 | 90.5% (inactive)
Nc1nc(-c2ccc(Cl)c(Cl)c2)c(-c2ccncc2)s1 (10 µM) | 0.37 | 99.5% (inactive)
COc1ccccc1OCC(O)CO (stereo not given) [guaifenesin] (10 µM) | -0.044 | 112% (inactive)
COc1cc(C(=S)N2CCOCC2)cc(OC)c1OC [sulmetozine] (10 µM) | 0.0452 | 106% (inactive)
Cn1c(NC[C@@H](N)Cc2ccccc2)nc(-c2ccncc2)c(-c2ccc3ccccc3c2)c1=O (10 µM) | 0.653 | 35% (active)
CCCCN(Cc1ccc(C(=O)NO)cc1)C(=O)Nc1ccccc1 [nexturastat-A] (0.833333 µM) | 0.112 | 105% (inactive)
C[C@@H](N)c1ccc(C(=O)Nc2ccnc3[nH]ccc23)cc1 (10 µM) | -0.104 | 112% (inactive)
O=Nc1c(-c2c(O)[nH]c3ccccc23)[nH]c2ccccc12 [indirubin-3-monoxime] (0.833333 µM) | 0.00718 | 106% (inactive)

SMILES | morphology score [1] | SARS-CoV-2 infection rate [2]
CC(C)(N)c1nc(-c2ccc(OC(F)(F)F)cc2)c[nH]1 (10 µM) | 0.0118 | 103% (inactive)
Cc1ccc(C)c([C@H](O)CNC(C)C)c1 [benzenemethanol,-2,5-dimethyl-[[(1-methylethyl)amino]methyl]] (10 µM) | 0.0583 | 106% (inactive)
CCC(=O)NCC[C@@H]1CCc2ccc3c(c21)CCO3 [ramelteon] (10 µM) | 0.00565 | 114% (inactive)
CC(=O)OCC(=O)NCCCOc1cccc(CN2CCCCC2)c1 [roxatidine-acetate] (10 µM) | 0.0141 | 110% (inactive)
CC1Oc2cc(cnc2N)-c2c(nn(C)c2C#N)CN(C)C(=O)c2ccc(F)cc21 (stereo not given) (0.833333 µM) | 0.32 | 81.5% (inactive)
CCC(=O)O[C@@H]1CC(=O)O[C@H](C)C/C=C/C=C/[C@H](OC(C)=O)[C@H](C)C[C@H](CC=O)[C@H](O[C@@H]2O[C@H](C)[C@@H](O[C@H]3C[C@@](C)(OC(C)=O)[C@@H](OC(=O)CC)[C@H](C)O3)[C@H](N(C)C)[C@H]2O)[C@H]1OC [miocamycin] (10 µM) | -0.0251 | 110% (inactive)
CN(C)[C@@H](CCOc1cccc2ccccc12)c1ccccc1 [dapoxetine] (10 µM) | 0.467 | 76% (inactive)
COc1cc(C(=O)N2CCOCC2)cc(OC)c1OC [trimetozine] (10 µM) | -0.0638 | 113% (inactive)
Cc1cnc(-c2ccccc2C(C)C)nc1NCc1ccc(-n2ccnn2)cc1 (10 µM) | 0.0189 | 101% (inactive)
COc1cc2c(NC3CCN(C(C)C)CC3)nc(C3CCCCC3)nc2cc1OCCCN1CCCC1 (10 µM) | 0.297 | 22.5% (active)
CN1c2c([nH]c(N)nc2=O)NC[C@@H]1CNc1ccc(C(=O)N[C@@H](CCC(=O)O)C(=O)O)cc1 [metafolin] (10 µM) | 0.0144 | 115% (inactive)
COc1ccc(C(C)(C)C)cc1CN[C@H]1C2CCN(CC2)[C@H]1C(c1ccccc1)c1ccccc1 [maropitant] (0.833333 µM) | 0.103 | 104% (inactive)
O=C(O)c1cn(C2CC2)c2cc(N3CCNCC3)c(F)cc2c1=O [ciprofloxacin] (10 µM) | 0.046 | 106% (inactive)
N=C(NCc1ccc(Cl)cc1)SCCCc1c[nH]cn1 [clobenpropit] (10 µM) | 0.14 | 104% (inactive)
CN1C2C=C(c3sccc3Br)CC1CC2 (stereo not given) (10 µM) | 0.427 | 69.5% (inactive)
COc1ccc(CCN(C)CCc2ccc(OC)c(OC)c2)cc1OC (10 µM) | 0.0297 | 103% (inactive)
CC[C@]12CCCN3CCc4c(n(c5ccccc45)C(=O)C1)[C@@H]32 [vinburnine] (10 µM) | -0.0662 | 99.5% (inactive)
CCCCN1CCC(CNC(=O)c2c3n(c4ccccc24)CCCO3)CC1 [piboserod] (10 µM) | 0.132 | 92.5% (inactive)
CSC[C@H](N)C(=O)O [S-methylcysteine] (10 µM) | 0.000717 | 102% (inactive)
CCCCCCOc1ccccc1C(N)=O [exalamide] (10 µM) | 0.105 | 108% (inactive)
